Measured values from PubChem BioAssay (NCATS).
Results filed as inconclusive are left out. The source made the active and inactive calls. Unless noted, the call rests on the fitted dose curve; in most records, active means well fitted curve in the direction sought with a large enough effect; inconclusive means small, poorly fitted or top-dose-only effect, or another doubt; inactive means no such curve, though single readings can be large; an effect the other way counts as inactive or inconclusive.

Columns and labels:
[1] = target: Lysosomal acid glucosylceramidase (Homo sapiens) (UniProt P04062); test: Glucocerebrosidase-p2 (AID 348; in the data active means potency below about 10 µM; further: potency means the concentration at half of the fitted maximal effect); details: purified GBA, blue fluorogenic substrate, 40 min
How it was run: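 Compounds titrated from 0.6 nM upwards against 0.2 nM enzyme in pH 5.9 citric acid/KH2PO4, taurocholate, tween-20; blue fluorogenic substrate 80 uM, 40 min room temperature, stopped and read Ex 365/Em 440 for AC50.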

[2] = NFAT Signaling Pathway (AID 444; active means well fitted curve in either direction with a large enough effect, not every such curve was filed as active;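 further: carbachol stimulus at about its EC50 of 1 µM final; on the % scale 0 is the no-effect control and ±100 the full control effect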); details: Jurkat NFAT-bla M1, carbachol, beta-lactamase ratio, 5 h; at 7.69 µM (top of the series) unless noted
How it was run: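 Jurkat cells with NFAT-driven β-lactamase reporter and co-expressed M1 receptor, stimulated with carbachol (final 1 uM, ~EC50), compound titration, 5 h at 37 °C. CCF4 loaded 1 h at RT; 460/530 nm ratio gave %activity and AC50.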

[3] = Stat Signaling Pathway (AID 446; active means well fitted curve in either direction with a large enough effect, not every such curve was filed as active;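 further: ME-180 cervical cancer cells given 40 pM IL-6 alongside compound; SIE-controlled beta-lactamase reporter measured as 460/530 nm FRET emission ratio; on the % scale 0 is the no-effect control and ±100 the full control effect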); details: ME-180 SIE beta-lactamase reporter, IL-6 stimulated, 5 h; at 7.69 µM (top of the series) unless noted
How it was run: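 ME-180 SIE-bla cells; overnight plating; cpd + IL-6 40 pM, 5 h, 37 C; LiveBLAzer 2.5 h RT; 460/530 nm emission ratio. Normalized to 300 pM IL-6 and 125 nM JAK inhibitor controls.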

[4] = target: Glucocorticoid receptor (Homo sapiens) (UniProt P04150); test: GR-GFP Redistribution (AID 450;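 active means compounds whose dose series gives a full or clear partial fitted curve of increased nuclear translocation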; further: potency means the concentration at half of the fitted maximal effect); details: U2OS GR-GFP nuclear translocation, laser cytometry, 2 h
[5] = target: Glucocorticoid receptor (Homo sapiens) (UniProt P04150); test: GR-EFC Redistribution (AID 451; calls by dose curve; further: potency means the concentration at half of the fitted maximal effect); details: CHO-K1 GR-EFC translocation, beta-gal luminescence, 2 h
How it was run: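 CHO-K1 cells expressing nuclear EA and GR-ED fragments of b-gal; compounds titrated up to 46 uM final, 2 h at 37 C. GR nuclear translocation read as complemented b-gal luminescence after 1 h RT detection.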

[6] = target: Mitogen-activated protein kinase 10 (Mus musculus) (UniProt Q61831); test: JNK3 AlphaScreen Assay (AID 530; active means well fitted curve in either direction with a large enough effect, not every such curve was filed as active;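 further: kinase came from lysate of stimulated human HepG2 cells; signal reports phosphorylation of biotinylated GST-cJun 1-79 at Ser73 with 10 µM ATP; on the % scale 0 is the no-effect control and ±100 the full control effect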); details: JNK3 lysate, c-Jun phosphorylation; series mostly up to 57.1 µM
How it was run: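 Pre-activated (IL-1β/TNFα) JNK3 in HepG2 lysates phosphorylates biotin-GST-cJun(1-79), 10 uM ATP; anti-phospho-cJun(Ser73) AlphaScreen read at room temperature, pH 7.6 Tris buffer. Compounds pre-incubated 15 min as titrations.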

[7] = target: 3',5'-cyclic-AMP phosphodiesterase 4B (Homo sapiens) (UniProt Q07343); test: qHTS Assay for Inhibitors of PDE-IV (AID 607; active means well fitted activation curve with a large enough effect in the main read-out, with a control signal flat, not every such curve was filed as active; further: % of control where 0% means no effect); details: HEK293 ACTOne CNG channel cells, membrane potential fluorescence; series mostly up to 22.9 µM
How it was run: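 ACTOne HEK293 cells carry a modified cAMP-gated CNG channel and express endogenous PDE4; plated 1000 cells/well, compounds up to 22.9 uM final. Membrane-potential dye fluorescence (ex 535/em 590) was read; parental cells received 10 uM forskolin + 100 uM RO 20-1724.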

[8] = qHTS Assay for Lipid Storage Modulators (AID 1519; calls by dose curve); details: Drosophila S3 cells, BODIPY lipid droplet/cell ratio, laser cytometry, cells loaded with oleic acid; for activity change, negative = inhibition: at 57.5 µM (top of the series)
How it was run: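 Cells seeded at 5,000 per well were treated with compounds over a concentration series and loaded with oleic acid (400 uM, as added). Lipid droplet fluorescence (488 nm excitation, 500-530 nm channel) was read by laser-scanning cytometry and normalized to 20 uM Triacsin C.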

[9] = target: Dual specificity protein kinase CLK4 (Homo sapiens) (UniProt Q9HAZ1); test: qHTS Assay for Inhibitors of CDC-like Kinase 4 (Kinase-Glo Assay) (AID 1770); details: recombinant Clk4, Kinase-Glo ATP depletion luminescence; series mostly up to 66.7 µM; further: nearly all actives have a fitted effect of over 65% in size; further: potency means the concentration at half of the fitted maximal effect
How it was run: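 Substrate mix (RS peptide 100 uM, ATP 1 uM) dispensed, compound pinned in, then Clk4 added to 25 nM final. Incubated 4.5 h at RT; Kinase-Glo reagent added, luminescence read after 5 min.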

[10] = target: Dual specificity protein kinase CLK4 (Homo sapiens) (UniProt Q9HAZ1); test: qHTS Assay for Inhibitors of CDC-like Kinase 4 (ADP-Glo Assay) (AID 1771); details: recombinant CLK4, ADP-Glo luminescence; series mostly up to 80 µM; further: nearly all actives have a fitted effect of over 70% in size; further: potency means the concentration at half of the fitted maximal effect
How it was run: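 Luminescence from ADP-Glo reports ADP produced by 25 nM Clk4 acting on 100 uM RS repeat peptide with 1 uM ATP over 1 hr at room temperature; residual ATP is depleted before ADP is converted to ATP for detection.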

[11] = target: Ubiquitin carboxyl-terminal hydrolase 1 (Homo sapiens) (UniProt O94782); test: Inhibitors of USP1/UAF1: Pilot qHTS (AID 504865); details: purified USP1/UAF1, Ub-rhodamine cleavage fluorescence; series mostly up to 54.9 µM;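 further: rhodamine fluorescence freed from ubiquitin-rhodamine substrate followed over time; top concentration of the series differs between compounds; on the % scale 0 is the no-effect control and ±100 the full control effect; nearly all actives have a fitted effect of over 35% in size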
How it was run: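 In 50mM HEPES pH 7.8 containing 0.5mM EDTA, 1mM TCEP, 0.1 mg/ml BSA and 0.01% Tween-20, 1nM USP1/UAF1 is exposed to compound for 15 min, then Ub-Rho (150nM final) is added and fluorescence is read over time.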

[12] = AP1 Signaling Pathway (AID 357; active means well fitted curve in either direction with a large enough effect, not every such curve was filed as active; further: on the % scale 0 is the no-effect control and ±100 the full control effect); details: ME-180 (cervical carcinoma) AP-1-bla reporter, EGF-induced, beta-lactamase ratio, 5 h; at 7.69 µM (top of the series) unless noted
How it was run: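 AP-1-bla ME-180 cells with beta-lactamase reporter under AP-1 response element, stimulated with EC50 EGF; compounds titrated, 5 hours at 37 degrees Celsius. CCF4 read at 460/530 nm ratio; positive and negative modulators judged by AC50.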

[13] = target: Dual specificity protein kinase CLK4 (Homo sapiens) (UniProt Q9HAZ1); test: qHTS Assay for Inhibitors of CDC-like Kinase 4 (ADP-FP Assay) (AID 1795); details: Transcreener ADP fluorescence polarization; series mostly up to 50 µM;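 further: recombinant human CLK4 phosphorylating RS repeat peptide at 1 µM ATP; on the % scale 0 is the no-effect control and ±100 the full control effect; nearly all actives have a fitted effect of over 60% in size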
How it was run: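 Clk4 6.25 nM; RS peptide 100 uM; ATP 1 uM; 25 mM Tris pH 7.5, 10 mM MgCl2; 1 h reaction. ADP detected via antibody/orange tracer FP displacement; TG003 positive control.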

[14] = target: Cytochrome P450 1A2 (Homo sapiens) (UniProt P05177); test: p450-cyp1a2 (AID 410; calls by dose curve; further: potency means the concentration at half of the fitted maximal effect); details: recombinant CYP1A2, luciferin-ME demethylation, luminescence; series mostly up to 57 µM
How it was run: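 Luminescent readout of luciferin formed from Luciferin-ME by human CYP1A2; data normalized against complete inhibition by 57 uM furafylline. Enzyme 20nM, substrate 100uM at Km, 100mM KPO4 buffer, 60 min reaction at room temperature.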

[15] = target: Cytochrome P450 3A4 (Homo sapiens) (UniProt P08684); test: qHTS Assay for Inhibitors and Substrates of Cytochrome P450 3A4 (AID 884); details: recombinant CYP3A4, Luciferin-PPXE luminescence; series mostly up to 57.1 µM; further: nearly all actives have a fitted effect of over 50% in size; further: potency means the concentration at half of the fitted maximal effect
How it was run: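 20 nM human CYP3A4 with 25 uM Luciferin-PPXE (at KM) in 200 mM KPO4, preincubated 10 min with compound; NADPH regeneration started a 60 min RT reaction. Luciferin detected by luminescence, normalized to 57 uM ketoconazole as full inhibition.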

[16] = target: Cytochrome P450 2C19 (Homo sapiens) (UniProt P33261); test: qHTS Assay for Inhibitors and Substrates of Cytochrome P450 2C19 (AID 899); details: recombinant CYP2C19, luciferin-H EGE luminescence; series mostly up to 57.1 µM; further: nearly all actives have a fitted effect of over 60% in size; further: potency means the concentration at half of the fitted maximal effect
How it was run: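 5 nM human CYP2C19 with 10uM Luciferin-H EGE (at KM) in 50mM KPO4, compound preincubated 10 min at 37C, then NADPH regeneration for 60 min at 37C. Luciferin read by luminescence after detection reagent; normalized to 57uM ketoconazole as full inhibition.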

[17] = target: Cytochrome P450 3A4 (Homo sapiens) (UniProt P08684); test: qHTS Assay for Activators of Cytochrome P450 3A4 (AID 885); details: recombinant CYP3A4, Luciferin-PPXE luminescence, 60 min; series mostly up to 57.1 µM; further: nearly all actives have a fitted effect of over 65% in size
How it was run: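 20nM CYP3A4 + 25uM Luciferin-PPXE (=KM), 200mM KPO4; cpd 10 min RT; NADPH regen, 60 min RT; stop w/ detection buffer, 20 min; luminescence. Normalized to 57 uM ketoconazole.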

[18] = measured here: cell count channel max response
[19] = measured here: lipid channel max response

Sequence of Ubiquitin carboxyl-terminal hydrolase 1 (Homo sapiens) (O94782 whole entry, looked up): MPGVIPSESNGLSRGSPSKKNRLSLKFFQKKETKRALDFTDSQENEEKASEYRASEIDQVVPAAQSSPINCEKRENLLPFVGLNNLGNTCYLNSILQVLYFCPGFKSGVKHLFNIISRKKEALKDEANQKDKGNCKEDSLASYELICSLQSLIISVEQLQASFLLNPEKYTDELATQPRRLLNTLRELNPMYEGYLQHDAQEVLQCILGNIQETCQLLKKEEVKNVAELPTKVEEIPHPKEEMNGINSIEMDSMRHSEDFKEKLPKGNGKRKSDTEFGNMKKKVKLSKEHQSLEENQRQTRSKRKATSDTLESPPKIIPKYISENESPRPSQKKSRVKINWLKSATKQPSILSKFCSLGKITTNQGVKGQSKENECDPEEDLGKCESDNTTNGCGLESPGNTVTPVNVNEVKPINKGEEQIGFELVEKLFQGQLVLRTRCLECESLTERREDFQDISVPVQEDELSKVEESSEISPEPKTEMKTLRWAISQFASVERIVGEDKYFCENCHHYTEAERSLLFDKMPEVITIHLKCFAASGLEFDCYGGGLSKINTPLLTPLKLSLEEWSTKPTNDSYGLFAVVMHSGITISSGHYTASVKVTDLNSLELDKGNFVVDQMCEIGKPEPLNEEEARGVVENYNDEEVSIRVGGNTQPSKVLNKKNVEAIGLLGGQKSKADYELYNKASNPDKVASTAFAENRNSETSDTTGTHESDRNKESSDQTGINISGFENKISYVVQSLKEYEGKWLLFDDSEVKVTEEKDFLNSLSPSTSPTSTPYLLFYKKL
Sequence of Glucocorticoid receptor (Homo sapiens) (P04150 whole entry, looked up, the tested form may be a part): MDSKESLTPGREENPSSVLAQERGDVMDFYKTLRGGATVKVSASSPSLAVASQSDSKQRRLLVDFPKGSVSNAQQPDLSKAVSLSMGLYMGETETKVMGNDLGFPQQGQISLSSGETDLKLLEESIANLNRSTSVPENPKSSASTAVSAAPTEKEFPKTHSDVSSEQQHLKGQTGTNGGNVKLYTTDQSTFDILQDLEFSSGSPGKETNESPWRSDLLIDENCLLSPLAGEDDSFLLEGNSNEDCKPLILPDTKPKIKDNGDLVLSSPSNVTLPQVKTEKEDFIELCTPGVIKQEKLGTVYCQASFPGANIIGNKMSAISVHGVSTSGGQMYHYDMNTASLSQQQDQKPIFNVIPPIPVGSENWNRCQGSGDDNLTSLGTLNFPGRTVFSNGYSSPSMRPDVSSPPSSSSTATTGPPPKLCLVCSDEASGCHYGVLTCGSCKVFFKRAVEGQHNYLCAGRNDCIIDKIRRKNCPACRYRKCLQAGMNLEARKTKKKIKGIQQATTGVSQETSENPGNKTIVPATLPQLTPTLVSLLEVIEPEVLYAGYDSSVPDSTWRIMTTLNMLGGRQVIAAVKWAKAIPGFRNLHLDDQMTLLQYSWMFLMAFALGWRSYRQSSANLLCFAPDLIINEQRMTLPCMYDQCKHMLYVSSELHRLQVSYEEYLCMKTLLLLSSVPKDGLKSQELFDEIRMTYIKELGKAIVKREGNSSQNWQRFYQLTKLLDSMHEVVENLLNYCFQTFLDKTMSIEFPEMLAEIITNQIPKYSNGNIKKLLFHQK
Sequence of 3',5'-cyclic-AMP phosphodiesterase 4B (Homo sapiens) (Q07343 whole entry, looked up): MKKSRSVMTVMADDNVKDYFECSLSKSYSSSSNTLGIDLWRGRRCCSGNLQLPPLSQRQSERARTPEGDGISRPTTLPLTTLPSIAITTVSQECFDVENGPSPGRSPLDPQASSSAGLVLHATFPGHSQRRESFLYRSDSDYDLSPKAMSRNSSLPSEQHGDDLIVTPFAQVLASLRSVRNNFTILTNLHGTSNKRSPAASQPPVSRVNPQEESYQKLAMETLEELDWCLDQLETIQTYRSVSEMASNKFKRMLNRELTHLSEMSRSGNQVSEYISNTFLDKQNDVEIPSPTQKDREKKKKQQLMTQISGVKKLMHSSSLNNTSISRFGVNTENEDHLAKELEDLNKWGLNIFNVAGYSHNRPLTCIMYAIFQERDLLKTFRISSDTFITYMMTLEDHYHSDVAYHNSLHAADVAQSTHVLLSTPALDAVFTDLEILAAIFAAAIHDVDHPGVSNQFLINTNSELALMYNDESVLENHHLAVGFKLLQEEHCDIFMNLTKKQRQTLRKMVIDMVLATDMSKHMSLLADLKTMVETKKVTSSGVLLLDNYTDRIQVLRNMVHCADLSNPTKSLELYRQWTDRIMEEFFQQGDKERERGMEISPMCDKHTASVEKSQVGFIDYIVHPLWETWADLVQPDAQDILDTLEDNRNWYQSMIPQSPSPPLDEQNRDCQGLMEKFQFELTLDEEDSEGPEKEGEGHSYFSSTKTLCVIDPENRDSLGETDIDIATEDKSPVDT
Sequence of Dual specificity protein kinase CLK4 (Homo sapiens) (Q9HAZ1 whole entry, looked up): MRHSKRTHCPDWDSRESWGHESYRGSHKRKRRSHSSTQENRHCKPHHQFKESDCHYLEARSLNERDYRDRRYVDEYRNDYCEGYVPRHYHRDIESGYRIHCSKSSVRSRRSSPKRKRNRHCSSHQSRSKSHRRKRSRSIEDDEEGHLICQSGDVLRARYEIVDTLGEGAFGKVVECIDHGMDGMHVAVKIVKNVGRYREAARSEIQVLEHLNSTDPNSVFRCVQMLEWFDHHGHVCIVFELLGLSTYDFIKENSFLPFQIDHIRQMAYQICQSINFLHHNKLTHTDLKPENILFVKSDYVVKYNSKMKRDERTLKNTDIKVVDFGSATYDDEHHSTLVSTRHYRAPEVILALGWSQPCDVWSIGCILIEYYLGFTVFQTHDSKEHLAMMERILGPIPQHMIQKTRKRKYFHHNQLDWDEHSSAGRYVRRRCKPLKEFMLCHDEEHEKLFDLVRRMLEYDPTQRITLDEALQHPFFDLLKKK
Sequence of Cytochrome P450 1A2 (Homo sapiens) (P05177 whole entry, looked up): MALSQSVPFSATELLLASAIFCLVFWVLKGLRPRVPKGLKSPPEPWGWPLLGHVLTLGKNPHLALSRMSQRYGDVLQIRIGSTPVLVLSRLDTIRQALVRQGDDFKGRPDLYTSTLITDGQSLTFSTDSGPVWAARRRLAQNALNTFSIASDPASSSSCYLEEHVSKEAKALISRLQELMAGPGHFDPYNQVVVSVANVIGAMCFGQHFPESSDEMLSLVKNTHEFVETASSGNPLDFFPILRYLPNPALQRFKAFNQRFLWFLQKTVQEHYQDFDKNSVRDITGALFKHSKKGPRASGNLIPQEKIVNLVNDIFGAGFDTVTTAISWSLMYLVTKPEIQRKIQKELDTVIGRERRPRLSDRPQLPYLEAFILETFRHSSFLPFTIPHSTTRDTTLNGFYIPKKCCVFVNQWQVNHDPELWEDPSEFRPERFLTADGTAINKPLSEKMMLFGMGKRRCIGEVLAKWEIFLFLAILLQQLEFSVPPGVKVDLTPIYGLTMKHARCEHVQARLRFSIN
Sequence of Lysosomal acid glucosylceramidase (Homo sapiens) (P04062 whole entry, looked up): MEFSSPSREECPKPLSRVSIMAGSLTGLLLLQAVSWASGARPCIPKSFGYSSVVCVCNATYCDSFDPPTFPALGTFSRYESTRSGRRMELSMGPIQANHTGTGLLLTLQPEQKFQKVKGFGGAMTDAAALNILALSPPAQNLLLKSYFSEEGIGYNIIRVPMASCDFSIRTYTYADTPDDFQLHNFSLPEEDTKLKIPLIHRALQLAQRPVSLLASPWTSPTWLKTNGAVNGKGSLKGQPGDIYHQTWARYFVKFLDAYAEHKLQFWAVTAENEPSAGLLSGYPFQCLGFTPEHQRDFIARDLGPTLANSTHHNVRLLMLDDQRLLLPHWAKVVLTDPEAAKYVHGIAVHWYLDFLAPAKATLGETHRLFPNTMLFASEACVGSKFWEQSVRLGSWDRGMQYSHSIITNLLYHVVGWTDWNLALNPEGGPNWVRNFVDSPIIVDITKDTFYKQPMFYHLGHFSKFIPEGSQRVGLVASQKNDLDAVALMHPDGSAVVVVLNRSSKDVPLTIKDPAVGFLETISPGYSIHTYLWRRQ
Sequence of Cytochrome P450 3A4 (Homo sapiens) (P08684 whole entry, looked up): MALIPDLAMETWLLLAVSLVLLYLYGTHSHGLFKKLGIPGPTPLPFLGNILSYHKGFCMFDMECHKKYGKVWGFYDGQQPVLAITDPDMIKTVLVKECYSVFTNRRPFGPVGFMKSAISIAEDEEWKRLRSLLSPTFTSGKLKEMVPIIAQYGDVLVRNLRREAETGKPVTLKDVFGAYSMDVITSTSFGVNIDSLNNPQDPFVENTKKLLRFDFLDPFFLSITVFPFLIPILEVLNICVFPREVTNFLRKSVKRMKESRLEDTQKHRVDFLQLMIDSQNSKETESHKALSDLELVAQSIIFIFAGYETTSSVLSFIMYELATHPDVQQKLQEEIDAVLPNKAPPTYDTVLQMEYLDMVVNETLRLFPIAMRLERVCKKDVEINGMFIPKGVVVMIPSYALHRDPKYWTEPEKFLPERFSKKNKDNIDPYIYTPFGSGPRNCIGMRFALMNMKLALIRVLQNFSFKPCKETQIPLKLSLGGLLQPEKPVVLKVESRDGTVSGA
Sequence of Cytochrome P450 2C19 (Homo sapiens) (P33261 whole entry, looked up): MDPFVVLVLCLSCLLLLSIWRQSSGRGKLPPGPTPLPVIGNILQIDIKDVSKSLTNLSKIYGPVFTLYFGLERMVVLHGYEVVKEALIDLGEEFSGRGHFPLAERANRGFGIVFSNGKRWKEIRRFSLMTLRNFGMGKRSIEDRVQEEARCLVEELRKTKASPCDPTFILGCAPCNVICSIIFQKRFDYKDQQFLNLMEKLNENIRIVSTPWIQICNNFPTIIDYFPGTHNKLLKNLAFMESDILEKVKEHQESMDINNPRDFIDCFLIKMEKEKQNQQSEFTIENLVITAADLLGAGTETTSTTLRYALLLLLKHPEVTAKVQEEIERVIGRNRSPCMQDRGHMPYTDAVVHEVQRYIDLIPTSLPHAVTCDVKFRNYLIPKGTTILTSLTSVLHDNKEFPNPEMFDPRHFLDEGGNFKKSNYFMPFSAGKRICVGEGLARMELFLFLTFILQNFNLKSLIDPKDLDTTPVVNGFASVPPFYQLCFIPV

Row | SMILES | Potency [1] | activity change, negative = inhibition [2] | activity, negative = inhibition [3] | Potency [4] | Potency [5] | Potency [6] | Potency [7] | activity change, negative = inhibition [8] | max response [8, 18] [%] | max response [8, 19] [%] | Potency [9] | Potency [10] | Potency [11] | activity change, negative = inhibition [12] | Potency [13] | Potency [14] | Potency [15] | Potency [16] | Potency [17]
1 | COc1cccc(Nc2ncc3nc(C)c(=O)n(C[C@H]4CCCO4)c3n2)c1 | > 11.4 µM (inactive) | 8.96% (inactive) | -10.3% (inactive) | > 9.22 µM (inactive) | > 46 µM (inactive) | inactive | inactive | -3.96% (inactive) | -4.6 | -7.75 | 12.6 µM (active) | 17.8 µM (active) | inactive | – | – | – | – | – | –
2 | COc1cccc(Cn2c(=O)c(C)nc3cnc(Nc4cccc(OC)c4)nc32)c1 | > 11.4 µM (inactive) | 19% (inactive) | -18.7% (inactive) | > 9.22 µM (inactive) | > 46 µM (inactive) | inactive | – | -5.29% (inactive) | 11.9 | 6.74 | inactive | – | inactive | -28.7% (inactive) | inactive | – | – | – | –
3 | CN1CCN(c2ncc3nc(-c4cccc(C#N)c4)c(=O)n(C[C@H]4CCCO4)c3n2)CC1 | > 11.4 µM (inactive) | -3.07% (inactive) | 11.4% (inactive) | > 9.22 µM (inactive) | > 46 µM (inactive) | inactive | inactive | 2.76% (inactive) | 11.1 | 12.1 | inactive | – | inactive | 27.9% (inactive) | inactive | 15.8 µM (active) | inactive | inactive | –
4 | CN(C)Cc1ccccc1-c1nccc(Nc2ccc(F)cc2)n1 | 10.8 µM (inactive) | -13.9% (inactive) | -5.3% (inactive) | > 46 µM (inactive) | > 46 µM (inactive) | inactive | – | 5.52% (inactive) | 21.6 | 26.6 | inactive | inactive | inactive | 7.82% (inactive) | – | 3.16 µM (active) | – | – | inactive
5 | COCCn1c(=O)c(CCc2ccccc2)nc2cnc(Oc3ccc(OC)cc3)nc21 | > 11.4 µM (inactive) | 2.36% (inactive) | -17% (inactive) | > 9.22 µM (inactive) | > 46 µM (inactive) | inactive | inactive | -2.61% (inactive) | 5.1 | 2.19 | – | inactive | inactive | -14.8% (inactive) | inactive | 15.8 µM (active) | 3.16 µM (active) | – | inactive
6 | COc1ccccc1-c1ccc2ncnc(Nc3ccccc3)c2c1 | > 11.4 µM (inactive) | 10.9% (inactive) | 9.56% (inactive) | – | > 46 µM (inactive) | inactive | – | -15.1% (inactive) | -15.8 | -29 | 15.8 µM (active) | 15.8 µM (active) | inactive | – | – | 2.51 µM (active) | – | 5.01 µM (active) | inactive
